Measured values taken from PubChem BioAssay (NCATS).
Values joined by “and” are separate entries in the source; they are usually repeats but may differ in a detail not shown here. Equal entries are not always repeated. Records with an inconclusive call do not appear. Active and inactive are the calls of the source. Unless noted, the call rests on the fitted dose curve; in most records, active means well fitted curve in the direction sought with a large enough effect; inconclusive means small, poorly fitted or top-dose-only effect, or another doubt; inactive means no such curve, though single readings can be large; an effect the other way counts as inactive or inconclusive.

Experiments:
[1] = Cell Viability - SH-SY5Y (AID 544); settings: SH-SY5Y neuroblastoma cell viability; viability change, negative = cytotoxic: at 92.2 µM (top of the series); further: nearly all actives have a fitted effect of over 55% in size
How it was run: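 Human neuroblastoma SH-SY5Y cells (1500/well) in complete medium were exposed to compounds for 40 hr at 37 °C; intracellular ATP was then quantified by CellTiter-Glo luminescence after 20 min at room temperature. AC50 came from Hill-equation concentration-response fits.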

[2] = Cellular Toxicity (caspase-3) Jurkat (AID 655); settings: Jurkat caspase-3 activation, luminescence; caspase-3 activation: at 92.2 µM (top of the series), DMSO = 0%, tamoxifen = 100%;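 further: cells exposed to compound for 16 h at 37 °C before reading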
How it was run: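 5000 Jurkat cells/well; compound 16 hr, 37 °C; Caspase-Glo 3/7 added, 20 min RT; luminescence read. Norm: DMSO = 0%, tamoxifen 100 uM = 100%. AC50, Hill model.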

[3] = MultiTox-Fluor Cytotoxicity Assay - LYMP1-003 - Live Cells (AID 962);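 further: 0% = DMSO only and full loss = 92 µM tetraoctylammonium bromide; cytotoxic hits lower the live-cell protease signal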
How it was run: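 LYMP1-003 human lymphoblastoid cells (2500/well) in complete medium were preincubated 5 hr at 37 C, then exposed to compounds for 16 hr at 37 C. Live-cell protease cleavage of GF-AFC read by fluorescence (Ex/Em 405/510); AC50 from Hill fits.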

[4] = Cell Viability - LYMP1-003 - Assay at 24 hr (AID 963);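 further: plate controls were DMSO only for no effect and tetraoctylammonium bromide positive control for full effect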
How it was run: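 Human lymphoblastoid LYMP1-003 cells (2500/well) were rested 5 hr at 37 C, then exposed to compounds in complete medium for 24 hr at 37 C. Cellular ATP was quantified by CellTiter-Glo luminescence, and AC50 values came from Hill fits of concentration-response data.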

[5] = Cell Viability - LYMP1-003 - Assay at 40 hr (AID 964); further: on the % scale 0 is the no-effect control and ±100 the full control effect; nearly all actives have a fitted effect of over 60% in size
How it was run: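 Human lymphoblastoid LYMP1-003 cells, 2500/well in complete medium, rested 5 hr at 37 C, then exposed to compounds for 40 hr at 37 C. Viability read as intracellular ATP by CellTiter-Glo luminescence; AC50 from Hill fits of concentration-response data.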

[6] = Cell Viability - LYMP2-003 (AID 965);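 further: cells exposed to compounds for 24 h before reading; 0% = DMSO only and full effect = 92 µM tetraoctylammonium bromide; nearly all actives have a fitted effect of over 50% in size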
How it was run: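 Seed 2500 lymphoblastoid cells/well; incubate 5 hr, 37 C; add compounds; incubate 24 hr, 37 C; add CellTiter-Glo, 30 min RT; read luminescence. AC50 from Hill fit.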

[7] = Cell Viability - LYMP2-004 (AID 966);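 further: plate controls were DMSO only for no effect and tetraoctylammonium bromide control for full effect; nearly all actives have a fitted effect of over 65% in size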
How it was run: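 Human lymphoblastoid cells (2500/well) in complete medium were treated with compounds for 24 hr at 37 C, then intracellular ATP was measured by CellTiter-Glo luminescence. AC50 values came from Hill-equation fits of concentration-response data.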

[8] = Cell Viability - LYMP2-017 (AID 972); further: on the % scale 0 is the no-effect control and ±100 the full control effect; nearly all actives have a fitted effect of over 55% in size
How it was run: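 Human lymphoblastoid cells (2500/well) were seeded in complete medium, held 5 hr at 37 C, then exposed to compounds for 24 hr at 37 C. Intracellular ATP was read by CellTiter-Glo luminescence after 30 min at room temperature, with AC50 values from Hill-equation fits.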

[9] = Cell Viability - LYMP2-019 (AID 973);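 further: 0% = DMSO alone and full effect = 92 µM tetraoctylammonium bromide; nearly all actives have a fitted effect of over 55% in size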
How it was run: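 Human lymphoblastoid cells were seeded at 2500 cells/well, preincubated 5 hr at 37 C, then exposed to compounds for 24 hr at 37 C in complete medium. Intracellular ATP was measured by CellTiter-Glo luminescence; AC50 from Hill fits.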

[10] = Cell Viability - LYMP2-025 (AID 976);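 further: plate controls were DMSO only for no effect and tetraoctylammonium bromide control for full effect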
How it was run: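 Human lymphoblastoid LYMP2-025 cells (2500/well) were pre-incubated 5 hr at 37 C, then treated with compounds for 24 hr at 37 C in complete medium. Viability was read as intracellular ATP by CellTiter-Glo luminescence; AC50 from Hill fits.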

[11] = Cell Viability - LYMP2-007 (AID 979);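 further: cells exposed to compound for 24 h before reading; 0% = DMSO only and the negative end = 92 µM tetraoctylammonium bromide; nearly all actives have a fitted effect of over 60% in size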
How it was run: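 Human lymphoblastoid cells (2500/well) were plated in complete medium, incubated 5 hr at 37 C, then exposed to compounds for 24 hr at 37 C. Intracellular ATP was read by CellTiter-Glo luminescence after 30 min at room temperature; AC50 from Hill fits.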

[12] = Cell Viability - LYMP2-008 (AID 980); further: on the % scale 0 is the no-effect control and ±100 the full control effect; nearly all actives have a fitted effect of over 60% in size
How it was run: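 Human lymphoblastoid cells (2500/well) were plated, held 5 hr at 37 C, then exposed to compounds for 24 hr at 37 C in complete medium. Intracellular ATP was read by CellTiter-Glo luminescence; AC50 from Hill-fitted concentration-response.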

[13] = Cell Viability - LYMP2-012 (AID 982);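 further: cellular ATP by luciferase luminescence where a drop means cytotoxicity; cells exposed to compound for one day before reading; 0% = DMSO only and full loss = 92 µM tetraoctylammonium bromide; nearly all actives have a fitted effect of over 55% in size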
[14] = Cell Viability - LYMP2-014 (AID 983);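 further: plate controls were DMSO only for no effect and 92 µM tetraoctylammonium bromide for full effect; nearly all actives have a fitted effect of over 50% in size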
How it was run: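 Human lymphoblastoid cells (2500/well) were pre-incubated 5 hr at 37 C, then exposed to compounds in complete medium for 24 hr at 37 C. Intracellular ATP was read by CellTiter-Glo luminescence after 30 min at room temperature; AC50 from Hill fits.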

[15] = Cell Viability - LYMP2-018 (AID 985);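 further: compound exposure lasted 24 hr at 37 °C; plate controls were DMSO only for no effect and tetraoctylammonium bromide at 92 µM for full effect; nearly all actives have a fitted effect of over 50% in size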
How it was run: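 Human lymphoblastoid cells (2500/well) were pre-incubated 5 hr at 37 C, then exposed to compounds for 24 hr at 37 C in complete medium. Viability was read as intracellular ATP by CellTiter-Glo luminescence; AC50 values came from Hill-equation fits.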

[16] = Cell Viability - LYMP1-002 - Assay at 40 hr (AID 994);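 further: 0% = DMSO only and full inhibition = 92 µM tetraoctylammonium bromide; nearly all actives have a fitted effect of over 60% in size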
How it was run: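 Human lymphoblastoid cells, 2500/well in complete medium, were preincubated 5 hr at 37 C, then exposed to compounds for 40 hr at 37 C. Intracellular ATP was read by CellTiter-Glo luminescence after 30 min at room temperature; AC50 from Hill-equation fits.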

[17] = qHTS assay for small molecule agonists of retinoid X receptor alpha signaling (AID 588544; calls by dose curve;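 on activation: 0% = DMSO basal wells and 100% = reference agonist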); settings: HEK293T RXRa-UAS-bla, beta-lactamase reporter, 18 h; 530 nm emission
[18] = target: Retinoic acid receptor RXR-alpha (Homo sapiens) (UniProt P19793); assay: as above
Retinoic acid receptor RXR-alpha (Homo sapiens), sequence (P19793 whole entry, looked up): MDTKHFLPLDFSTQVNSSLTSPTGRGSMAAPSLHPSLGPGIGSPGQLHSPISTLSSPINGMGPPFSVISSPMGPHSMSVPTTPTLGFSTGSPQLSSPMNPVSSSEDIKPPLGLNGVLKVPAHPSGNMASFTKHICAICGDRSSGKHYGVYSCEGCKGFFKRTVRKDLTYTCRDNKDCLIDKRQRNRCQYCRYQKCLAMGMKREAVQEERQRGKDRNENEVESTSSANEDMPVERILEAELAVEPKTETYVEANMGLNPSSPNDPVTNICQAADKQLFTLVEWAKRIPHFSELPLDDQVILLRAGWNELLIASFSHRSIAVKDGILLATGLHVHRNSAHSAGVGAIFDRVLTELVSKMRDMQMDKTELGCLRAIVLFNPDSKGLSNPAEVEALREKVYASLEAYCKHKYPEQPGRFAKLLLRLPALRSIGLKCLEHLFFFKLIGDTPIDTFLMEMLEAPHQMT

[19] = qHTS assay for small molecule antagonists of retinoid X receptor alpha signaling (AID 588546); settings: HEK293T RXRa-UAS-bla, beta-lactamase ratio, antagonist mode; measured here: W530 green channel, cytotoxicity proxy;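 further: cells stimulated with 9-cis-retinoic acid as agonist; on the % scale 0 is the no-effect control and ±100 the full control effect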
How it was run: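 Beta-lactamase reporter inhibition, read as CCF4 fluorescence ratio (ex 405, em 460/530 nm) after 2 h at RT. HEK293T UAS-bla cells, 2500/well, were stimulated with 9-cis-RA at 500 or 100 nM final alongside test compound for 18 h at 37 C.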

[20] = qHTS assay for small molecule antagonists of the retinoid-related orphan receptor gamma (ROR-gamma) signaling pathway - cell viability counter screen (AID 720652; active means well fitted curve in the direction sought with a large enough effect in the repeat runs; an effect the other way counts as inactive or inconclusive;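 further: CHO reporter cells with doxycycline-induced ROR-gamma expression; compound exposure lasted 16 hr before ATP read; on the % scale 0 is the no-effect control and ±100 the full control effect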)
How it was run: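 Counter screen in CHO cells carrying TET-inducible ROR-gamma and an ROR response element-luciferase reporter; cells plated 5 hr, compound pinned, doxycycline added, then 16 hr at 37 C. Viability read as intracellular ATP by CellTiter-Glo luminescence.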

Clc1ccc(C(Cl)(Cl)Cl)c(Cl)c1
-5.84%: max response [17]
-9.41%: max response [19]
inactive: Potency [1] | caspase-3 activation [2] -1.19% | outcome [3] | outcome [4] | Potency [5] | Potency [6] | Potency [7] | Potency [8] | Potency [9] | Potency [10] | Potency [11] | Potency [12] | Potency [13] | Potency [14] | Potency [15] | Potency [16] | outcome [18] | Potency [20]

CC(C)OC(=O)Cc1ccccc1
-2.88%: max response [19]
inactive: Potency [1] | caspase-3 activation [2] -1.43% | outcome [3] | outcome [4] | Potency [5] | Potency [6] | Potency [7] | Potency [8] | Potency [9] | Potency [10] | Potency [11] | Potency [12] | Potency [13] | Potency [14] | Potency [15] | Potency [16] | outcome [18] | Potency [20]
1.88%: max response [17]

OCCCCO
inactive: Potency [1] | caspase-3 activation [2] -0.218% | outcome [3] | outcome [4] | Potency [5] | Potency [6] | Potency [7] | Potency [8] | Potency [9] | Potency [10] | Potency [11] | Potency [12] | Potency [13] | Potency [14] | Potency [15] | Potency [16] | outcome [18] | Potency [20]
1.71%: max response [17]
-5.28%: max response [19]

Clc1ccc(Cl)c(Cl)c1
10.3% and -7.29%: max response [19]
inactive: Potency [1] | caspase-3 activation [2] -0.724% | outcome [3] | outcome [4] | Potency [5] | Potency [6] | Potency [7] | Potency [8] | Potency [9] | Potency [10] | Potency [11] | Potency [12] | Potency [13] | Potency [14] | Potency [15] | Potency [16] | outcome [18] | Potency [20]
-7.44% and -24%: max response [17]

CC(C)CON=O
inactive: Potency [1] | caspase-3 activation [2] -1.62% | outcome [3] | outcome [4] | Potency [5] | Potency [6] | Potency [7] | Potency [8] | Potency [9] | Potency [10] | Potency [11] | Potency [12] | Potency [13] | Potency [14] | Potency [15] | Potency [16] | outcome [18]
6.03%: max response [17]
-4.96%: max response [19]

CN=C=O
inactive: Potency [1] | caspase-3 activation [2] -0.0583% | outcome [3] | outcome [4] | Potency [5] | Potency [6] | Potency [7] | Potency [8] | Potency [9] | Potency [10] | Potency [11] | Potency [12] | Potency [13] | Potency [14] | Potency [15] | Potency [16] | outcome [18] | Potency [20]
-13%: max response [17]
-1.71%: max response [19]

C=CCCl
inactive: Potency [1] | caspase-3 activation [2] 0.433% | outcome [3] | outcome [4] | Potency [5] | Potency [6] | Potency [7] | Potency [8] | Potency [9] | Potency [10] | Potency [11] | Potency [12] | Potency [13] | Potency [14] | Potency [15] | Potency [16] | outcome [18] | Potency [20]
-13.3%: max response [17]

c1ccoc1
inactive: Potency [1] | caspase-3 activation [2] 0.558% | outcome [3] | outcome [4] | Potency [5] | Potency [6] | Potency [7] | Potency [8] | Potency [9] | Potency [10] | Potency [11] | Potency [12] | Potency [13] | Potency [14] | Potency [15] | Potency [16] | outcome [18] | Potency [20]
1%: max response [19]
-15.5%: max response [17]

CCC(Cl)[N+](=O)[O-] (stereo not given)
inactive: Potency [1] | caspase-3 activation [2] 1.33% | outcome [3] | outcome [4] | Potency [5] | Potency [6] | Potency [7] | Potency [8] | Potency [9] | Potency [10] | Potency [11] | Potency [12] | Potency [13] | Potency [14] | Potency [15] | Potency [16] | outcome [18] | Potency [20]
-9.88%: max response [19]
-8.6%: max response [17]

Clc1cccc2ccccc12
-3.08%: max response [19]
inactive: Potency [1] | caspase-3 activation [2] 0.494% | outcome [3] | outcome [4] | Potency [5] | Potency [6] | Potency [7] | Potency [8] | Potency [9] | Potency [10] | Potency [11] | Potency [12] | Potency [13] | Potency [14] | Potency [15] | Potency [16] | outcome [18] | Potency [20]
0.056%: max response [17]

CC(C)Br
-8.42%: max response [17]
4.33%: max response [19]
inactive: Potency [1] | caspase-3 activation [2] 0.12% | outcome [3] | outcome [4] | Potency [5] | Potency [6] | Potency [7] | Potency [8] | Potency [9] | Potency [10] | Potency [11] | Potency [12] | Potency [13] | Potency [14] | Potency [15] | Potency [16] | outcome [18] | Potency [20]

NNC(N)=S
inactive: Potency [1] | caspase-3 activation [2] 0.589% | outcome [3] | outcome [4] | Potency [5] | Potency [6] | Potency [7] | Potency [8] | Potency [9] | Potency [10] | Potency [11] | Potency [12] | Potency [13] | Potency [14] | Potency [15] | Potency [16] | Potency [20]
6.4%: max response [19]

C/C=C/CC#N
-10.7%: max response [17]
inactive: Potency [1] | caspase-3 activation [2] 0.734% | outcome [3] | outcome [4] | Potency [5] | Potency [6] | Potency [7] | Potency [8] | Potency [9] | Potency [10] | Potency [11] | Potency [12] | Potency [13] | Potency [14] | Potency [15] | Potency [16] | outcome [18] | Potency [20]
5.46%: max response [19]

c1ccc(NNc2ccccc2)cc1
inactive: Potency [1] | caspase-3 activation [2] 0.504% | outcome [3] | outcome [4] | Potency [5] | Potency [6] | Potency [8] | Potency [9] | Potency [10] | Potency [11] | Potency [12] | Potency [13] | Potency [14] | Potency [15] | Potency [16] | outcome [18] | Potency [20]
-8.78% and -5.97%: max response [19]
-6.25% and -9.7%: max response [17]

Nc1cc(Cl)cc(Cl)c1
inactive: Potency [1] | caspase-3 activation [2] -0.381% | outcome [3] | outcome [4] | Potency [5] | Potency [6] | Potency [7] | Potency [8] | Potency [9] | Potency [10] | Potency [11] | Potency [12] | Potency [13] | Potency [14] | Potency [15] | Potency [16] | outcome [18] | Potency [20]
-17%: max response [17]
-5.15%: max response [19]
